Compound in the experiment: Nc1ncnc2c1ncn2[C@@H]1O[C@H](COP(=O)(O)OP(=O)(O)NP(=O)(O)O)[C@@H](O)[C@H]1O [adenylyl imidodiphosphate]
The experiment is described as follows: NP40-soluble protein abundance relative to vehicle (solubility fold change) (ratio); higher = more soluble protein in presence of AMP-PNP. In short, it runs like this:
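Each value is a fold change relative to the detergent-processed vehicle, calculated per replicate from vsn-normalised intensities. Jurkat crude lysate received eight concentrations (0.1 to 10 mM) for 10 min at room temperature and 3 min at 37 °C, then was solubilised in 0.8% NP40 with benzonase (60 min, 4 °C). The ultracentrifuged supernatant was TMT-labelled and run by LC-MS/MS in three independent experiments.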

± gives the standard deviation of the averaged measurements. Of roughly 6,200 targets only a part is listed; those with the largest changes were picked by preference.

UniProt Q16563, sequence (Q16563 whole entry, one chain of several): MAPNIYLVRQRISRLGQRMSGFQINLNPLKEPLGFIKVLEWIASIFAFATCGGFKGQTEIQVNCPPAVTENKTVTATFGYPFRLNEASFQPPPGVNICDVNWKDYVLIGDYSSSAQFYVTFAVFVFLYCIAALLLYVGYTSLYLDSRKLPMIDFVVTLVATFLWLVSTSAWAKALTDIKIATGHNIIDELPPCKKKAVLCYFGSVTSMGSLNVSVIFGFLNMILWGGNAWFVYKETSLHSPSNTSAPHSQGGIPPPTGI
UniProt Q13227, sequence (Q13227 whole entry, one chain of several): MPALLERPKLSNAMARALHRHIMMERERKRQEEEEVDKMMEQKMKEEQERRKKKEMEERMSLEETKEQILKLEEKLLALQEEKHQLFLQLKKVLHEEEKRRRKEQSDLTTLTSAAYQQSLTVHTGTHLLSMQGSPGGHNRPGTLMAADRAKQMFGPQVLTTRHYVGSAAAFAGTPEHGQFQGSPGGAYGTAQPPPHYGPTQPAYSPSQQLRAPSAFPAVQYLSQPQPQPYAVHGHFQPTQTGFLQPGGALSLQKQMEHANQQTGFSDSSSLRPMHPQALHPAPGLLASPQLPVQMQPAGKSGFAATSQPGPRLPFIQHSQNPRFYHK
UniProt Q9Y2K7, sequence (Q9Y2K7 whole entry, one chain of several): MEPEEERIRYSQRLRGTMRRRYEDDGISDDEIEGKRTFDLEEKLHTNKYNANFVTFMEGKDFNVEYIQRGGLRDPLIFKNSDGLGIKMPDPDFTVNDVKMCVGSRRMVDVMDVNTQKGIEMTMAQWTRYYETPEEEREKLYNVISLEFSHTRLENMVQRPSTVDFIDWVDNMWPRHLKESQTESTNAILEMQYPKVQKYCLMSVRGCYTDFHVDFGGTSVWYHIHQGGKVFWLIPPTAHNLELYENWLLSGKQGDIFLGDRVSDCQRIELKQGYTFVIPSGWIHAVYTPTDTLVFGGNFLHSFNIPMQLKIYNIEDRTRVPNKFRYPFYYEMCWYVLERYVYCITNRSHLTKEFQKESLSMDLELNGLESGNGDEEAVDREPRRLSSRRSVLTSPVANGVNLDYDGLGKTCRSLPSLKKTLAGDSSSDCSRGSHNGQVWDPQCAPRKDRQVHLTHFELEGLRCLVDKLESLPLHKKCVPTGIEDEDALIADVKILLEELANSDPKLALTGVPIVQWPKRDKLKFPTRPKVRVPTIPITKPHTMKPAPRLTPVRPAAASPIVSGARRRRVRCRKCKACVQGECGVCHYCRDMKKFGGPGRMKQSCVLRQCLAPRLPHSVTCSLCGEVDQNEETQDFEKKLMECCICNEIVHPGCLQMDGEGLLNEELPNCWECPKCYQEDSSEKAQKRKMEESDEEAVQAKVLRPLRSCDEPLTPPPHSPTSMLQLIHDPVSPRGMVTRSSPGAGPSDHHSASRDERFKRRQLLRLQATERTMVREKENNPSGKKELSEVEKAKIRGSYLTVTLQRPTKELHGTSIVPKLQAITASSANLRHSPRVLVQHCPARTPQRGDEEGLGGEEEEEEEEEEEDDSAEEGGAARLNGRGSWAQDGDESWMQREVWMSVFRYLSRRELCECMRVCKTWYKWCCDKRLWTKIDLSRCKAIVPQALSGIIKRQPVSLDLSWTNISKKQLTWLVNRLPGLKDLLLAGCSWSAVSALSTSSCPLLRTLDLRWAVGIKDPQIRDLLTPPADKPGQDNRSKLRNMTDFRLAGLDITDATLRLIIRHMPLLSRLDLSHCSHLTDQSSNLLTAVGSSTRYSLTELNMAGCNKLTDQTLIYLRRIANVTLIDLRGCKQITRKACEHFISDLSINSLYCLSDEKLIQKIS
UniProt O43716, sequence (O43716 whole entry, looked up, other chains not shown): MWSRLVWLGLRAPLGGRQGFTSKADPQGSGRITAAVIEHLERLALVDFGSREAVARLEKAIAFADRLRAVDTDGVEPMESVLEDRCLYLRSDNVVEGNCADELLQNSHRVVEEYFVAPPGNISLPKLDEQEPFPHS
UniProt Q8TBC5, sequence (Q8TBC5 whole entry, one chain of several): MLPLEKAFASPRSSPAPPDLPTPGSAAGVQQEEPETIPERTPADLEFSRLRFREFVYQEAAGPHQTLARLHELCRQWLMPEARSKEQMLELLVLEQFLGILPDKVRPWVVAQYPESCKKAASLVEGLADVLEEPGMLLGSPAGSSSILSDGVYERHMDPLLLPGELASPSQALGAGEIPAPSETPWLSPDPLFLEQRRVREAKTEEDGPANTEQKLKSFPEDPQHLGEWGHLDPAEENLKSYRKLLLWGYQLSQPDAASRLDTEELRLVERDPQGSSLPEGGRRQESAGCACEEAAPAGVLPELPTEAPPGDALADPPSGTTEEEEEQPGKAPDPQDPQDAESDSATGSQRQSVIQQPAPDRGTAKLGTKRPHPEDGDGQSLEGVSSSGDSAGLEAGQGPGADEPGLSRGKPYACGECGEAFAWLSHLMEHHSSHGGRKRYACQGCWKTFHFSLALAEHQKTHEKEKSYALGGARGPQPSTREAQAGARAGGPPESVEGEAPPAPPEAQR
UniProt Q5VW38, sequence (Q5VW38 whole entry, one chain of several): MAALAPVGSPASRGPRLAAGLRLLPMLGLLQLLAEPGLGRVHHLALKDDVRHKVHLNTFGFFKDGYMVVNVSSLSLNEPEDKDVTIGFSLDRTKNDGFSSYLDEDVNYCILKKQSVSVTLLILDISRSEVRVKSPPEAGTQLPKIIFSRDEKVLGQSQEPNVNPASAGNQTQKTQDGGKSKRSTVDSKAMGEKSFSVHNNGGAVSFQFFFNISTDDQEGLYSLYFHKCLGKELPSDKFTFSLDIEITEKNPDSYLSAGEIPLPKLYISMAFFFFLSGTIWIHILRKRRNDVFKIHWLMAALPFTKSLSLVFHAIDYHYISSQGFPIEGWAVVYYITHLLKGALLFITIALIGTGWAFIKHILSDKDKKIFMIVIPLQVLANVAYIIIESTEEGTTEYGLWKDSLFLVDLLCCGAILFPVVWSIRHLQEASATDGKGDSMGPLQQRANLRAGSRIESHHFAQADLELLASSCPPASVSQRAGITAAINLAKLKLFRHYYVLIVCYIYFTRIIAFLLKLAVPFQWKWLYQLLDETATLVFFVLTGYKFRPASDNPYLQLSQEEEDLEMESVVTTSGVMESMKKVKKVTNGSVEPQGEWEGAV
UniProt A3KMH1, sequence (A3KMH1 whole entry): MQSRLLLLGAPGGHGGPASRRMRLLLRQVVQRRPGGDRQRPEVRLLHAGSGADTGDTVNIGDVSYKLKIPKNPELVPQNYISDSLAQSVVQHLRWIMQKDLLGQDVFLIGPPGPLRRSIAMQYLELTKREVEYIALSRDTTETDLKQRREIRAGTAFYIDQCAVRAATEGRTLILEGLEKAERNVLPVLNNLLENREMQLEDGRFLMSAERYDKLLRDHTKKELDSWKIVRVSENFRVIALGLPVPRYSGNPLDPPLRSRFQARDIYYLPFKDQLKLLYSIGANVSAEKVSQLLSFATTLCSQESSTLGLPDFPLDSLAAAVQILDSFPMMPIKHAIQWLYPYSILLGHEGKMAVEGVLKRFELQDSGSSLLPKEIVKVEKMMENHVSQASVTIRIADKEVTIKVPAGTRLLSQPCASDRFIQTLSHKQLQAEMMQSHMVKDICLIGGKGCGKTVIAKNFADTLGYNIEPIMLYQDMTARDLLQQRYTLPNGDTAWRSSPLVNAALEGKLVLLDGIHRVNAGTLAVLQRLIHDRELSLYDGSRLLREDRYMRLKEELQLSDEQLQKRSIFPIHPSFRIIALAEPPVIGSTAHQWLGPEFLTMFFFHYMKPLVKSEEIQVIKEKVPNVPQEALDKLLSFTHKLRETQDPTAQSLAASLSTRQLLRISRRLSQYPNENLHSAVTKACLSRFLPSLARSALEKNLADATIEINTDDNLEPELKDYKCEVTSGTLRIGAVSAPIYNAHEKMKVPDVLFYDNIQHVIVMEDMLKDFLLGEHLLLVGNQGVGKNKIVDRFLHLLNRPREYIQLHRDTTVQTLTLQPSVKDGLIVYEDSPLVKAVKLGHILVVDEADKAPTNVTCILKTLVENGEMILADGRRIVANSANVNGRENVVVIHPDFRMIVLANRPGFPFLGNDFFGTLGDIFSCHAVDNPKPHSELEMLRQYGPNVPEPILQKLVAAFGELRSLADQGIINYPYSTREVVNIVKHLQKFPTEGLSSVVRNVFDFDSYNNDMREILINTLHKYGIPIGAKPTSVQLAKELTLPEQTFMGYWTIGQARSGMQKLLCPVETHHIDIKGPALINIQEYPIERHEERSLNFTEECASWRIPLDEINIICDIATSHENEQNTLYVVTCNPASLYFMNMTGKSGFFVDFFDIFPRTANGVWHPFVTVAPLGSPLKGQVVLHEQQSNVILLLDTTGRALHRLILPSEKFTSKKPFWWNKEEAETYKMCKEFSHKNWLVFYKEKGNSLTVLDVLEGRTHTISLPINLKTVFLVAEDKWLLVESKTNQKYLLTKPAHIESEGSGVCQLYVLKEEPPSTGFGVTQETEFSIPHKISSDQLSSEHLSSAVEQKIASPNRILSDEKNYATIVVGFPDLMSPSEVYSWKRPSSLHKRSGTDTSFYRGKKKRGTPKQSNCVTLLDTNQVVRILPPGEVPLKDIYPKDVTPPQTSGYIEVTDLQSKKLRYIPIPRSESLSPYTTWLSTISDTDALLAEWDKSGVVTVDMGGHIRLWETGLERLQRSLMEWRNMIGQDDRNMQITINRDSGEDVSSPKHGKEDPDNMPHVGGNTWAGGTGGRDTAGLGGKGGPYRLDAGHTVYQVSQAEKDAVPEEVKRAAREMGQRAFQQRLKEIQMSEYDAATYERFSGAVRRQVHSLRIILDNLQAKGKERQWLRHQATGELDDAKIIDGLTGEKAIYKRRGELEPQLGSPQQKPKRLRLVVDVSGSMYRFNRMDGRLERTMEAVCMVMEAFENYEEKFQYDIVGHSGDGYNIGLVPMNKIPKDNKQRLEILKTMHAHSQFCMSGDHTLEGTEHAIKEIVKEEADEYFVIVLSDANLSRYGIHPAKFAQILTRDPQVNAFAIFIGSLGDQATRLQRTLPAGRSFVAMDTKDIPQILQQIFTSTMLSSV

Consider UniProt O15400|O15400-2, for which the NP40-soluble protein abundance by setting is: (concentration: 1mM) 1.01 ± 0.059; (concentration: 2mM) 1.04 ± 0.1; (concentration: 4mM) 0.993 ± 0.06; (concentration: 6mM) 0.992 ± 0.035; (concentration: 8mM) 0.976 ± 0.039; (concentration: 10mM) 0.957 ± 0.038.
Regarding RNF113A (UniProt O15541), the NP40-soluble protein abundance (concentration: 1mM) was found to be 1.02 ± 0.038; the NP40-soluble protein abundance (concentration: 2mM) is 1.04 ± 0.089; the NP40-soluble protein abundance (concentration: 4mM) came to 0.999 ± 0.029; the NP40-soluble protein abundance (concentration: 6mM) was found to be 0.979 ± 0.017; the NP40-soluble protein abundance (concentration: 8mM) was 0.935 ± 0.012; the NP40-soluble protein abundance (concentration: 10mM) is 0.973 ± 0.035.
Turning to I3L4X7|Q13227|Q13227-2 (UniProt Q13227), the NP40-soluble protein abundance runs as follows: (concentration: 1mM) 0.982 ± 0.029; (concentration: 2mM) 1.03 ± 0.059; (concentration: 4mM) 1.02 ± 0.064; (concentration: 6mM) 1.08 ± 0.067; (concentration: 8mM) 1.05 ± 0.019; (concentration: 10mM) 1.1 ± 0.019.
Take G5E994|Q5VW38|Q5VW38-2 (UniProt Q5VW38): the NP40-soluble protein abundance came out at 1.026 ± 0.0089 (concentration: 1mM); 1.01 ± 0.018 (concentration: 2mM); 0.976 ± 0.02 (concentration: 4mM); 0.983 ± 0.024 (concentration: 6mM); 1.01 ± 0.021 (concentration: 8mM); 1.018 ± 0.0091 (concentration: 10mM).
As to H7C1I0|Q96K37|Q96K37-2 (UniProt Q96K37), the NP40-soluble protein abundance stood at 1.02 ± 0.041 (concentration: 1mM); 1.03 ± 0.017 (concentration: 2mM); 1.02 ± 0.022 (concentration: 4mM); 1.02 ± 0.039 (concentration: 6mM); 1.05 ± 0.054 (concentration: 8mM); 1.07 ± 0.056 (concentration: 10mM).
In the case of H0YIV9|O43716 (UniProt O43716+H0YIV9), the NP40-soluble protein abundance is, setting by setting: (concentration: 1mM) 0.973 ± 0.038; (concentration: 2mM) 1.02 ± 0.038; (concentration: 4mM) 1.01 ± 0.03; (concentration: 6mM) 0.988 ± 0.012; (concentration: 8mM) 0.977 ± 0.015; (concentration: 10mM) 0.962 ± 0.013.
For “H3BLV9|Q5R363|Q96SB4|Q96SB4-3|Q96SB4-4 (UniProt Q96SB4)”, the NP40-soluble protein abundance stood at 1.08 ± 0.011 (concentration: 1mM); 1.14 ± 0.035 (concentration: 2mM); 1.22 ± 0.035 (concentration: 4mM); 1.29 ± 0.036 (concentration: 6mM); 1.359 ± 0.011 (concentration: 8mM); 1.46 ± 0.044 (concentration: 10mM).
On to F8W922|Q9H7P6|Q9H7P6-2 (UniProt Q9H7P6), for which the NP40-soluble protein abundance runs as follows: (concentration: 1mM) 1.01 ± 0.013; (concentration: 2mM) 0.98 ± 0.022; (concentration: 4mM) 0.989 ± 0.02; (concentration: 6mM) 1.02 ± 0.032; (concentration: 8mM) 1.02 ± 0.016; (concentration: 10mM) 1.02 ± 0.013.
On to C9JYN0|Q16563-2|Q16563 (UniProt Q16563), for which the NP40-soluble protein abundance reads like this: (concentration: 1mM) 1.01 ± 0.015; (concentration: 2mM) 1.06 ± 0.12; (concentration: 4mM) 1.05 ± 0.042; (concentration: 6mM) 1.12 ± 0.12; (concentration: 8mM) 1.12 ± 0.057; (concentration: 10mM) 1.14 ± 0.17.
For the target “A0A0C4DG78|M0R3C6|Q8TBC5|Q8TBC5-2|Q8TBC5-3|Q8TBC5-4 (UniProt Q8TBC5)”, the NP40-soluble protein abundance by setting is: (concentration: 1mM) 1 ± 0.012; (concentration: 2mM) 1.02 ± 0.03; (concentration: 4mM) 0.984 ± 0.028; (concentration: 6mM) 1.016 ± 0.003; (concentration: 8mM) 1.002 ± 0.0089; (concentration: 10mM) 1.02 ± 0.011.
On to I3VM54|Q9Y2K7 (UniProt Q9Y2K7), for which the NP40-soluble protein abundance reads like this: (concentration: 1mM) 1.02 ± 0.016; (concentration: 2mM) 1.08 ± 0.045; (concentration: 4mM) 1.17 ± 0.037; (concentration: 6mM) 1.26 ± 0.12; (concentration: 8mM) 1.31 ± 0.11; (concentration: 10mM) 1.43 ± 0.17.
UniProt O14523|O14523-2: the NP40-soluble protein abundance (concentration: 1mM) worked out at 0.973 ± 0.015; the NP40-soluble protein abundance (concentration: 2mM) worked out at 0.988 ± 0.013; the NP40-soluble protein abundance (concentration: 4mM) is 0.985 ± 0.037; the NP40-soluble protein abundance (concentration: 6mM) was 0.968 ± 0.027; the NP40-soluble protein abundance (concentration: 8mM) amounted to 0.97 ± 0.047; the NP40-soluble protein abundance (concentration: 10mM) was determined as 1.01 ± 0.06.
K7EK07|P84243 (UniProt P84243+K7EK07): the NP40-soluble protein abundance was 0.97 ± 0.11 (concentration: 1mM); 1.01 ± 0.094 (concentration: 2mM); 1.01 ± 0.084 (concentration: 4mM); 1.08 ± 0.13 (concentration: 6mM); 1.09 ± 0.15 (concentration: 8mM); 1.16 ± 0.1 (concentration: 10mM).
Regarding UniProt A2RU67, the NP40-soluble protein abundance runs as follows: (concentration: 1mM) 0.9918 ± 0.004; (concentration: 2mM) 1.03 ± 0.031; (concentration: 4mM) 1.02 ± 0.021; (concentration: 6mM) 1 ± 0.019; (concentration: 8mM) 1 ± 0.017; (concentration: 10mM) 1.03 ± 0.016.
Turning to UniProt A3KMH1|A3KMH1-3, the NP40-soluble protein abundance (concentration: 1mM) was found to be 0.93 ± 0.024; the NP40-soluble protein abundance (concentration: 2mM) is 0.858 ± 0.098; the NP40-soluble protein abundance (concentration: 4mM) came to 0.933 ± 0.025; the NP40-soluble protein abundance (concentration: 6mM) was found to be 0.874 ± 0.035; the NP40-soluble protein abundance (concentration: 8mM) came out at 0.879 ± 0.017; the NP40-soluble protein abundance (concentration: 10mM) worked out at 0.8557 ± 0.0057.

The record behind these values is the supplement of paper PMC6411743.
